High-throughput results deposited in PubChem BioAssay by National Center for Advancing Translational Sciences (NCATS).
Luc counter – blocks Kinase-Glo luciferase, a counter-screen artifact; Q27757; Kinase-Glo luciferase, ATP luminescence, 8 min; Potency, µM (top dose mostly 38.3 µM), for the others: at the highest dose activity change, negative = inhibition, usual class: inhibitors; 200,000 tested, 0.28% active; active means well fitted inhibition curve with a large enough effect; inconclusive means small, poorly fitted or top-dose-only effect; further: potency means the concentration at half of the fitted maximal effect; nearly all actives have a fitted effect of over 60% in size
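Kinase-Glo luciferase light output from ATP and luciferin was measured with 10 uM ATP, within the enzyme's linear range. Buffer: 50 mM imidazole pH 7.2, 50 mM KCl, 7 mM MgCl2, 0.01% Tween 20, 0.05% BSA; luminescence read after 8 min at ambient temperature.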
HPGD block – blocks human HPGD enzyme activity; P15428; purified HPGD, NADH fluorescence kinetic, PGE2 substrate; Potency, µM, for inactives: at the top dose activity change, negative = inhibition, most hits filed as inhibitors; 150,000 tested, 4.3% active; further: potency means the concentration at half of the fitted maximal effect
Target sequence (P15428 whole entry, looked up): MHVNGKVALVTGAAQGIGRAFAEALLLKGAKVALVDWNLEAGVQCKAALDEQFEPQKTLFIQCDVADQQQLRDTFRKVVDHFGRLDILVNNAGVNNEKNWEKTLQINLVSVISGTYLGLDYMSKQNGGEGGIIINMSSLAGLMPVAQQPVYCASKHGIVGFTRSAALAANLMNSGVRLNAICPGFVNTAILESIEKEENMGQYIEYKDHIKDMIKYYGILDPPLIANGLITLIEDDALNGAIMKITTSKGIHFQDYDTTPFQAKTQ
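NADH formation kinetics: reaction with 30 uM PGE2 and 1 mM NAD+ (final), 20 nM enzyme, Tris-HCl pH 8 with Tween 20, after 15 min compound preincubation at room temperature. Fluorescence change, last versus first of five reads.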
Lamin A splicing – modulators of lamin A splicing; Potency, µM (titrated, usually from 46.1 µM), without a hit: at the highest dose ratio change, negative = inhibition, most hits filed as inhibitors; AID 1487; 200,000 tested, 0.01% active; HeLa LMNA splicing GFP/RFP minigene ratio, 48 h; active means well fitted inhibition curve with a large enough effect in the signal ratio, with a control signal flat, not every such curve was filed as active; inconclusive means small, poorly fitted or top-dose-only effect, or effect the other way, or a change in a side signal; the % refers to the signal ratio; further: potency means the concentration at half of the fitted maximal effect
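Read-out is the ratio of GFP to DsRed2 object intensity, acquired by 488 nm laser-scanning cytometry on HeLa lamin A-EGFP minigene reporter cells. Compound incubation 48 hrs at 37 °C in Opti-MEM with 2% FBS; DMSO 0.5% final.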
ALDH1A1 inh – inhibitors of human aldehyde dehydrogenase 1A1; Purified ALDH1A1, NADH fluorescence, propionaldehyde substrate; 220,000 tested, 7.3% active; Potency, µM (highest dose often 75.3 µM), for inactives: top-dose activity, negative = inhibition, usual class: inhibitors; P00352;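 further: potency means the concentration at half of the fitted maximal effect; plate controls were no enzyme wells and a reference inhibitor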
PNC inhibitor – inhibitors of perinucleolar compartment assembly | PC3M PTB-GFP, PNC prevalence imaging, 16 h; stronger effect = lower value | activity change (PNC), negative = inhibition, % at 10 µM | 140,000 tested, 3.1% active;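 active means readout at or below -70, meaning at least 70% loss of cells showing the perinucleolar compartment, a nuclear body marking cancer cells; inconclusive means readout between -30 and a set limit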;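 further: plate controls were DMSO wells for no effect and camptothecin positive control wells for full effect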
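Compounds are pinned in duplicate onto adhered PC3M cells stably expressing GFP-tagged PTB and incubated 16 h at 37 C. Cells are then fixed, nuclei stained with Hoechst, and PNC-positive cells counted.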
An asterisk follows results filed as active; ? = inconclusive; nt = not tested or not shown; ! = not confirmed by another sample; [ ] = another dose, or the depositor's remark. In the library only some 10% were active in any assay of this set; here they are far more common. Unless noted, the call rests on the fitted dose curve; in most records, active means well fitted inhibition curve with a large enough effect (not every such curve was filed as active); inconclusive means small, poorly fitted or top-dose-only effect, or another doubt; inactive means no such curve, though single readings can be large or run the other way. Unless noted, on the % scale 0 is the no-effect control and ±100 the full control effect.

SMILES | Luc counter | HPGD block | Lamin A splicing | ALDH1A1 inh | PNC inhibitor
CCCOC(=O)CSC1=C(C#N)C(c2ccccc2OC)C(C#N)C(=O)N1 (centres undefined) | 1% | -14% | -10% | -12% | -97*
COC(=O)c1ccc(NC(=O)COC(=O)C2CC(=O)N(Cc3ccccc3)C2)cc1 (centres undefined) | -1% | nt | 15%[46 µM] | 1% | nt
COc1ccc(CNc2nc(-c3ccco3)nn2S(=O)(=O)c2ccc3ccccc3c2)cc1OC | nt | nt | 1%[46 µM] | nt | nt
O=C(CSc1nnnn1-c1ccccc1)Nc1nsc(-c2ccc(Cl)cc2)n1 | 1% | ? | 8% | ? | ?
COc1cc(C(=O)CCN2CCC(c3ccccc3)C2)cc(OC)c1OC (centres undefined) | 0% | -4% | -22% | 0.04µM* | 39
O=C1COc2ccc(C(=O)/C=C/c3ccccc3)cc2N1 | 1% | -23% | ? | ? | -6
CCOC(=O)c1c(S(=O)(=O)N2CCCC(C(=O)Nc3ccc(OCC)cc3)C2)c(C)n(C)c1C (centres undefined) | nt | nt | 6%[46 µM] | nt | nt
O=c1cc(N2CCc3ccccc3C2)[nH]c(=O)n1-c1ccccc1Cl | 2% | -15% | -9% | 6.3µM* | 10
Cc1onc(-c2ccccc2Cl)c1C(=O)N1CCN(C(=O)c2ccco2)CC1 | 0% | -7% | ? | 22µM* | -24
C=C(C)C1Cc2c(C)nn(-c3nc(C)cc(C)n3)c2C1 (centres undefined) | -9% | -17% | ? | 20µM* | 6
CC1=C(/C=C\C(=O)O)C(C)(C)CCC1 | -4%[7.66 µM] | -1% | nt | -4%[13.5 µM] | nt
CCN1C(=O)C(C(=O)c2ccccc2)SC1=S (centres undefined) | 2% | nt | -19%[46 µM] | 7.5µM* | nt
O=C(/C=C/c1ccco1)OCc1nnc(-c2ccc(Cl)cc2)o1 | 0% | nt | ? | 25µM* | nt
CCC(OC(=O)c1nsc(Cl)c1Cl)C(=O)NC(C)(C)C (centres undefined) | 1% | nt | 4%[46 µM] | -2% | nt
CCOC(=O)C1=C(C)NC(=S)NC1C (centres undefined) | 0% | nt | ? | 0% | nt
c1ccc(OCCN2CCN(Cc3nc(-c4ccc5c(c4)OCO5)no3)CC2)cc1 | -1% | nt | nt | -9% | nt
CCC(CC)C(=O)NCc1nc2cccnc2n1Cc1ccc(F)cc1 | nt | nt | 19%[46 µM] | nt | nt
CC(=O)N1CCc2cc(S(=O)(=O)Nc3cccc(C(F)(F)F)c3)ccc21 | -1% | -2% | ? | 6% | -3
CCOC(=O)C(C)n1cnc2c1c(=O)[nH]c(=O)n2C (centres undefined) | 1% | -19% | 2% | 7% | -100*
Cc1cc(=O)oc2cc(OCC(=O)N3CCOCC3)ccc12 | 2% | ? | 3% | ? | -100*
CCOc1ccccc1NC(=O)CSc1nccn1Cc1ccc(F)cc1 | nt | nt | -3%[46 µM] | nt | nt
CCCc1nc2sc3c(=O)[nH]cnc3c2c2c1CCCC2 | nt | nt | nt | -9% | nt
CCO[C@H]1OC(C(=O)N2CCN(Cc3ccccc3)CC2)=C[C@@H](c2ccc(C(F)(F)F)cc2)[C@@H]1CCCO | nt | nt | nt | 4.5µM* | nt
COC(=O)c1cc(=O)nc2scc(C)n12 | 3% | -7% | 4% | 22µM* | 26
Cc1ccc(NC(=O)CN(C)C2CCCCC2)cc1Br | -1% | nt | nt | 28µM* | nt
SMILES | Luc counter | HPGD block | Lamin A splicing | ALDH1A1 inh | PNC inhibitor
CC(=O)N1CCC[C@@]2(CCN(Cc3nccs3)C2)C1 | -1% | -12% | nt | ? | nt
COCCNC(=O)Cn1c(=O)n(CCCCCC(=O)NCc2ccc3c(c2)OCO3)c(=O)c2sccc21 | 0% | nt | nt | -1% | nt
CC(C)CNC(=O)C(=O)Nc1c2c(nn1-c1ccccc1)CS(=O)(=O)C2 | nt | nt | -12%[46 µM] | nt | nt
CCCOc1ccc(OCCSc2ncccn2)cc1 | -5% | 14µM* | -9% | 2% | ?
C=C(CC)C(=O)c1ccc(OCC(=O)O)c(Cl)c1Cl | -2% | -27% | ? | 14µM*! | 77
O=C(CCN1C(=O)COc2ccccc21)NCCC1=CCCCC1 | -2% | -13% | -11% | 32µM* | ?
CCCCOC(=O)c1ccc(NC(=O)c2csnn2)cc1 | nt | nt | 21%[46 µM] | nt | nt
COC(=O)c1c[nH]n2c(=O)c(Cl)c(C)nc12 | -21% | -11% | 0% | -4% | -113*
COc1cccc(Nc2ncc3ncc(=O)n(C)c3n2)c1 | nt | nt | -10% | -15% | nt
COc1ccccc1CNc1ncnc2c1c(-c1ccccc1)cn2-c1cccc(C)c1 | nt | nt | -11%[46 µM] | nt | nt
C[C@@]1(CO)[C@H](O)CC[C@]2(C)[C@@H]1CC[C@H]1C[C@H]3C[C@]12CC[C@]3(O)COC(=O)CN | -7%[7.66 µM] | -8% | nt | 0%[13.5 µM] | nt
O=C(NNc1nc2ccc(F)cc2s1)c1cccc(F)c1 | 3% | nt | nt | -7% | nt
CNC(=O)/C(C#N)=C/c1cn(CC(=O)OC)c2ccccc12 | nt | nt | nt | -4% | nt
CC(C)(C)C(=O)Nc1ccc(Sc2ccc([N+](=O)[O-])cc2)cc1 | 3% | 8.9µM* | -17% | 5% | -30
COc1ccccc1NS(=O)(=O)c1cc(NC(=O)Nc2ccccc2)ccc1N1CCCCC1 | -6% | 25µM* | ? | 18µM* | 18
Cc1nn(S(=O)(=O)c2ccc(C(C)C)cc2)c(C)c1S(=O)(=O)N1CCCCC1 | nt | nt | 4%[46 µM] | nt | nt
COCc1nnc(NC(=O)CSc2ccc(C)cc2)s1 | 5% | 28µM* | -11% | 20µM* | 19
Cc1cccc(Oc2cc([N+](=O)[O-])cc3c2C(=O)Nc2ccccc2O3)c1 | 1% | -11% | ? | 0% | -83*
Cc1ccnc(NC(=O)c2cc3ccccc3oc2=O)c1 | 11µM* | nt | -5%[46 µM] | -4% | nt
Cn1cccc1/C=C1\SC(=S)N(CC(=O)O)C1=O | -3% | 28µM* | 2% | -5% | 42
COCCc1nn2c(=O)cc(COC(=O)c3ccc(C(C)(C)C)cc3)nc2s1 | nt | nt | 21%[46 µM] | nt | nt
O=C(CCNS(=O)(=O)c1cccc2nonc12)N1CCN(c2cccc(Cl)c2)CC1 | 6% | -10% | -7% | 2µM* | ?
CCn1c2ccccc2c2cc(NC(=O)c3cc(OC)c(OC)c(OC)c3)ccc21 | -2% | ? | ? | ? | ?
Cc1cc(/C=N/Nc2ccc([N+](=O)[O-])cn2)c(C)n1-c1ccccc1 | 13% | -7% | -9% | ? | -1
COc1ccc(-n2c(=O)c3c4c(sc3n3c(=S)[nH]nc23)COC(C(C)C)C4)cc1 (centres undefined) | nt | nt | nt | 15% | nt
FC(F)(F)c1cnc(-c2cnc(-c3ccncc3)nc2)c(Cl)c1 | 2% | nt | 6%[9.22 µM] | 18µM* | nt
COc1ccc(N2CSC3=C(C#N)C(c4cc(OC)ccc4OC)CC(=O)N3C2)c(OC)c1 (centres undefined) | 0% | 7.9µM* | -5% | 8.9µM* | 1
